A selection: hits, their analogues and other compounds. The true share with any hit is near 4%.
Caspase-7 inhib: blocks human caspase-7 allosterically or competitively | P55210 | recombinant caspase-7, Ac-DEVD-AFC fluorescence rate | Potency, µM (doses to about 57.5 µM), for the others: at the highest dose activity change, negative = inhibition, hits mostly inhibitors | 75,000 tested, 0.02% active | AID 889; active = well fitted inhibition curve with a large enough effect in the main read-out, with a control signal flat, not every such curve was filed as active; inconclusive = small, poorly fitted or top-dose-only effect, or a change in a side signal; note: % of control where 0% means no effect
HEK293 cAMP cs: raises cAMP in parental HEK293 cells, TSHR agonist counter-screen. parental HEK293 CNG cAMP sensor, membrane potential fluorescence. AID 938. 73,000 tested, 2.5% active. Potency, µM (series often up to 57.1 µM), inactives show top-dose activation, usual class: activators; note: % of control where 0% means no effect; nearly all actives have a fitted effect of over 55% in size
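Counterscreen for endogenous-receptor signalling: CNG-channel HEK 293 cells report cAMP rise by membrane depolarization. After 60 min dye equilibration with 100 uM RO 20-1724, compounds incubated 30 min before bottom-read fluorescence at 590 nm.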
Casp1 inh: caspase-1 (human) inhibition, allosteric or competitive; Potency, µM (doses to about 57.5 µM), for the others: at the top dose activity change, negative = inhibition, usual class: inhibitors; 75,000 tested, 0.03% active; Caspase-1 enzyme, Ac-WEHD-AFC fluorogenic rate;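 note: plate controls were vehicle for no effect and no substrate for full effect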
Bst PK mod: pyruvate kinase (B. stearothermophilus) modulation; purified pyruvate kinase, luminescence ATP production; ribose 5-phosphate activator present at AC10; 51,000 tested, 1.2% active; AID 361; Potency, µM; in the data active = potency below about 11 µM; inconclusive = mostly about 12 µM to 25 µM;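 the screen sought inhibitors and activators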;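 note: scaled between full activation by ribose 5 phosphate and full inhibition by luteolin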
GBA activity: alters purified human glucocerebrosidase activity; P04062; purified enzyme, resorufin glucoside fluorescence (screen aimed at inhibitors), 20 min; Potency, µM; 48,000 tested, 1.1% active; in the data active = potency below about 15 µM; inconclusive = mostly about 16 µM to 33 µM;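 note: the screen sought inhibitors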
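Compounds titrated against 0.2 nM normal enzyme, 30 uM resorufin beta-D-glucopyranoside substrate, citrate/phosphate buffer with taurocholate and tween-20, pH 5.9. Reaction ran 20 min at room temperature; fluorescence (Ex 548/Em 600) gave AC50.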
TSHR ag: agonists of human thyroid stimulating hormone receptor; P16473; HEK293-CNG-TSHR cells (CNG channel as cAMP sensor), membrane potential dye, cAMP; Potency, µM (doses to about 57.1 µM), without a hit: top-dose activation, most hits filed as activators; 73,000 tested, 0.48% active; active = well fitted activation curve with a large enough effect in the main read-out, with a control signal flat, not every such curve was filed as active; inconclusive = small, poorly fitted or top-dose-only effect, or a change in a side signal; inactive = no such curve, though single readings can be large or run the other way; % of control where 0% means no effect;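 note: the control signal comes from parental cells without the receptor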
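HEK 293 cells stably expressing TSHR and a modified CNG channel, with CNG-only parental cells as counterscreen, were preloaded 60 min at room temperature with membrane potential dye containing 100 uM RO 20-1724. Compound exposure was 30 min, and depolarization was read as fluorescence at 590 nm.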
Active calls of the source: *; i = inactive; ? = inconclusive; / = not tested or not shown; [ ] = remark or other dose. Unless noted, calls come from the whole dose curve; as a rule, active = well fitted curve in the direction sought with a large enough effect; inconclusive = small, poorly fitted or top-dose-only effect, or another doubt; inactive = no such curve, though single readings can be large; an effect the other way counts as inactive or inconclusive. Potency is the fitted concentration of half-maximal effect.

SMILES	Caspase-7 inhib	HEK293 cAMP cs	Casp1 inh	Bst PK mod	GBA activity	TSHR ag
CCOC(=O)c1c(C)[nH]c(C(=O)COC(=O)c2oc3ccc(OC)cc3c2C)c1C	-1%	7%	3%	>57	/	3%
O=C(Nc1ccc(Nc2ccccc2)cc1)N1CCOCC1	0%	-1%	-3%	>57	2*	-1%
COc1cc2cc3c4c(cc(OC)c(OC)c4c2cc1OC)CCN3C	?	-63%	/	/	/	?
COc1cc(S(=O)(=O)N(Cc2ccc(C)cc2)C2CCCCC2)ccc1-n1cnnn1	-4%	13%	1%	>57	>77	6%
Cc1ccc2c(c1)c1ncnc(N3CCN(c4ccccc4)CC3)c1n2C	-7%	25µM*	-6%	/	>77	?
Cc1cc(C(=O)CSc2nnnn2-c2ccccc2)c(C)n1CC1CCCO1 (stereo unspecified)	-2%	25µM*	0%	>57	>77	?
CCOC(=O)c1sc(NC(=O)CSc2nnnn2-c2ccc(C)cc2C)nc1C	0%	25µM*	-2%	>57	>77	?
Cc1sc2ncnc(Sc3nnnn3-c3ccccc3)c2c1C	-4%	?	-1%	>57	9.2*	?
CCn1c(SCCOc2ccc(Cl)cc2)nnc1-c1cccs1	-2%	32µM*	-3%	>57	>77	?
O=C1C=CC(=O)C2=C1C1c3ccccc3C2c2ccccc21	0%	-2%	-1%	/	/	-5%
CCOC(=O)CCN1C(=O)[C@H]2[C@H]3[C@H](O)[C@H](O)C/C(=N/NC(=O)OCC)[C@H]3CC[C@@H]2C1=O	1%[11.5 µM]	6%[11.4 µM]	-2%[11.5 µM]	/	/	3%[11.4 µM]
CC1=C(C(=O)OCCOC(C)C)C(c2cc3c(cc2Br)OCO3)C2=C(CCCC2=O)N1 (stereo unspecified)	-23%	-3%	?	>57	11*	-4%
Cc1ccccc1-n1c(C)nc2ccccc21	-3%	28%	0%	/	/	25µM*
CC(=O)Nc1cccc(NC(=O)Nc2ccc(C(C)=O)cc2)c1	-1%	-14%	1%	i	>77	-18%
COC(=O)c1ccc(NC(=O)N2CCOCC2)cc1	0%	4%	-1%	>57	>77	-5%
O=C(Nc1ccc2c(c1)OCCO2)C1CCN(S(=O)(=O)c2cccc3nsnc23)CC1	-1%	-7%	2%	9.3*	>77	-7%
O=S(=O)(Nc1ccc2c(c1)OCCO2)c1cccc2nsnc12	1%	11%	-6%	8.6*	/	20%[11.4 µM]
COc1ccc(Cc2nc(-c3ccc(Br)o3)no2)cc1OC	-4%	27%	-4%	/	/	/
CC(C)(CNC(=O)c1cccs1)CNC(=O)c1cccs1	0%	32µM*	0%	/	/	?
CN(C)S(=O)(=O)c1ccc(S(=O)(=O)N(Cc2ccccn2)Cc2ccco2)cc1	7%	4%	0%	>57	6.7*	9%
O=C(CSc1nc2ccccc2o1)Nc1nc2c(s1)CCCC2	-3%	32µM*	-5%	i	>77	?
c1ccc(-c2nc(-n3ccnc3)nc(-n3ccnc3)n2)cc1	1%	-3%	0%	0.94*	>77	12%
O=C(NCCN1CCCC1)c1ccc(Cc2nc3ccccc3[nH]2)cc1	2%	-9%	-3%	/	/	-2%
Cc1ccc(S(=O)(=O)O[C@@H]2[C@H]([C@@H]3COC(C)(C)O3)O[C@H]3OC(C)(C)O[C@@H]32)cc1	-4%[11.5 µM]	-11%[11.4 µM]	1%[11.5 µM]	/	/	0%[11.4 µM]
Cc1c(C#N)c2ccccc2n1CC(=O)N1CCc2ccccc2C1	-2%	?	1%	/	/	?
SMILES	Caspase-7 inhib	HEK293 cAMP cs	Casp1 inh	Bst PK mod	GBA activity	TSHR ag
O=C1[C@H]2[C@H]3[C@H](O)[C@H](O)C/C(=N/OC[C@@H](O)COCc4ccco4)[C@@H]3CC[C@@H]2C(=O)N1Cc1ccccc1	-2%[11.5 µM]	7%[11.4 µM]	-1%[11.5 µM]	/	/	-10%[11.4 µM]
CC(=O)[C@@H]1CC[C@@H]2[C@@H]3CC=C4C[C@H](OS(=O)(=O)O)CC[C@@]4(C)[C@H]3CC[C@]21C	3%	-3%	1%	/	/	-6%
COc1cccc(OC)c1OCCNC[C@@H]1CSc2ccccc2O1	-2%	?	0%	/	/	?
COCCN(CCOC)c1ncc(Cl)c(C(=O)c2c(C)cc3ccccn23)n1	-4%	32µM*	-1%	>57	>77	?
COC(=O)c1ccc(NC(=O)c2sc3nc(-c4ccccc4)cn3c2C)cc1	0%	32µM*	-4%	>57	?	?
O=C(O)/C=C\C=C/c1ccc2c(c1)OCO2	0%[11.5 µM]	10%[11.4 µM]	0%[11.5 µM]	/	/	1%[11.4 µM]
COc1cccc(NC(=O)CN2CCN(S(=O)(=O)c3ccc(C(C)C)cc3)CC2)c1	-1%	?	-3%	>57	?	?
Cc1ccccc1/C=C\C1=NCCN1	2%	12%	4%	/	/	0.13µM*

From PubChem BioAssay
